In the library only some 12% were active in any assay of this set; here they are far more common.
JMJD2A Tudor = JMJD2A Tudor domain (human) inhibition. O75164. hit rate 4.4% among 390,000. AlphaScreen JMJD2A-Tudor / H3K4me3 peptide binding. Potency, µM (top dose mostly 114 µM), inactives show at the highest dose activity change, negative = inhibition, actives largely listed as inhibitors; also: % is scaled to controls: 0 for no effect and ±100 for the full control effect; nearly all actives have a fitted effect of over 50% in size
G9a block = G9a (human) methyltransferase inhibition | G9a H3K9 monomethylation, AlphaScreen, 2 h | hit rate 8.8% among 350,000 | Q96KQ7 | Potency, µM (doses to about 102 µM), inactives show top-dose activity, negative = inhibition, actives largely listed as inhibitors; also: % is scaled to controls: 0 for no effect and ±100 for the full control effect; nearly all actives have a fitted effect of over 75% in size
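Signal arises when biotinylated H3K9 peptide, once monomethylated, bridges streptavidin donor and antibody-captured acceptor beads. Enzyme at 20 nM was preincubated 15 min with test compounds; peptide 500 nM and SAM 20 uM then reacted for 2 h.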
HP1b binding inh = HP1-beta chromodomain-methylated histone interaction inhibition | P83916 | AlphaScreen HP1-beta / biotin-H3K9me3 peptide binding | Potency, µM (titrated, usually from 114 µM), without a hit: at the highest dose activity change, negative = inhibition, actives largely listed as inhibitors | hit rate 0.56% among 390,000; also: nearly all actives have a fitted effect of over 70% in size
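AlphaScreen: HP1-beta (50 nM) preformed 30 min with biotin-H3(1-18)K9me3 peptide (50 nM) in PBS pH 7.4, 0.01% Tween-20. Compound added for 30 min at RT, then streptavidin donor/nickel chelate acceptor beads (10 ug/mL) for 30 min.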
L3MBTL1 block = blocks human L3MBTL1; Q9Y468; AlphaScreen L3MBTL1–H3K9me1 peptide binding; Potency, µM (series often up to 57.1 µM), for the others: at the top dose activity, negative = inhibition, actives largely listed as inhibitors; hit rate 0.66% among 230,000; AID 485360; also: % is scaled to controls: 0 for no effect and ±100 for the full control effect; nearly all actives have a fitted effect of over 60% in size
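Displacement of a biotinylated histone H3(1-15) peptide monomethylated at Lys9 (75 nM) from L3MBTL1 (50 nM) was measured by AlphaScreen after a 30 min room-temperature compound incubation; cefsulodin titration served as intraplate control.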
BAZ2B inh = blocks human BAZ2B; Q9UIF8; AlphaScreen BAZ2B-H3K14Ac peptide displacement; Potency, µM (highest dose often 114 µM), inactives show at the highest dose activity change, negative = inhibition, actives largely listed as inhibitors; hit rate 4.4% among 360,000; also: % is scaled to controls: 0 for no effect and ±100 for the full control effect; nearly all actives have a fitted effect of over 60% in size
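Complex of BAZ2B and biotin-H3K14Ac (50 nM apiece) forms over 30 min at RT, then faces library compounds up to 110 uM for another 30 min; AlphaScreen beads added, 20 min dark incubation, luminescence read.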
Sfp PPTase inh = inhibitors of Bacillus subtilis Sfp phosphopantetheinyl transferase; Q9F4F7; Biochemical Sfp PPTase activity, qHTS; Potency, µM, inactives show largest response in the series, negative = inhibition, most hits filed as inhibitors; hit rate 3.5% among 310,000;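 also: the enzyme is Sfp with the accession as filed and its product quenches rhodamine fluorescence; 0% = enzyme reaction without inhibitor and -100% = no enzyme wells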
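Compounds were incubated with enzyme (final 15 nM) for 15 min at room temperature before substrate addition started the reaction. Fluorescence at 525 nm excitation, 598 nm emission was recorded immediately and after 30 minutes.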
An asterisk follows results filed as active; ? = inconclusive; . = no result given; [ ] = remark or other dose. Calls follow the shape of the dose curve; as a rule, active = well fitted curve in the direction sought with a large enough effect; inconclusive = small, poorly fitted or top-dose-only effect, or another doubt; inactive = no such curve, though single readings can be large; an effect the other way counts as inactive or inconclusive. Potency is read from the fitted curve at half-maximal effect.

SMILES | JMJD2A Tudor | G9a block | HP1b binding inh | L3MBTL1 block | BAZ2B inh | Sfp PPTase inh
CCN(CC)c1ccc(NC(=O)c2ccco2)cc1 | ? | 35.5µM* | -0.8% | -6.7% | -33.8% | -7.5%
CCN1/C(=C/c2ccc3cc(C)ccc3[n+]2C)Sc2ccc3sccc3c21 | 14.1µM* | 15.8µM* | -15.9% | -23.2% | 44.7µM* | -20.8%
CC1(C)CSC(=NCCc2ccccc2)N1C(=O)c1ccc(C#N)cc1 | 0.7% | 2.82µM* | 29.0% | 6.0% | ? | ?
CC1CCCN(c2ccc(C(=O)NCc3ccc4c(c3)OCO4)cc2[N+](=O)[O-])C1 (stereo not drawn) | ? | 14.1µM* | ? | -32.7% | ? | 3.4%
CN1CCC(=O)N(C(CSc2ccc(Br)cc2)c2ccccc2)CC1 (stereo not drawn) | -31.0% | . | 7.1% | . | . | 0.0%
O=C1CCCC2=C1C(c1ccccc1Cl)N=C(Nc1nc3ccccc3o1)N2 (stereo not drawn) | -22.0% | . | . | . | . | .
CCN1C(=O)[C@H]2[C@H]3[C@H](O)[C@H](O)C/C(=N/O[C@@H](C)CN4CCCCc5nc(C)c(C)cc54)[C@@H]3CC[C@@H]2C1=O | . | . | . | . | . | 10.0%
CCN(CC)C(=O)c1sc(NC(=O)C(C)Sc2nc(-c3ccccc3)cc(C(F)(F)F)n2)c(C(=O)OC)c1C (stereo not drawn) | -11.3% | 3.55µM* | -23.5% | . | -4.8% | .
Cc1occc1C(=O)NCc1cccc(CNC(=O)c2ccoc2C)c1 | 56.2µM* | 22.4µM* | ? | -25.7%[11.4 µM] | 50.1µM* | ?
Cc1nc(-c2ccc(Cl)cc2)sc1CCNC(=O)C(=O)Nc1ccc(F)cc1F | 0.3% | -1.0%[59 µM] | 29.8%[57 µM] | . | -1.9% | .
CCOC(=O)c1c(-c2ccc(C)o2)csc1NC(=O)CSc1nncs1 | 56.2µM* | 10µM* | ? | -7.9% | -3.1% | 7.94µM*
Cc1ccc(Cl)cc1N(C)C(=O)c1cc2ccc3cccnc3c2[nH]1 | ? | -31.8%[59 µM] | -8.2% | . | -39.0%[57.1 µM] | .
O=C(Nc1ncn[nH]1)c1ccc(Cl)cc1Cl | -25.6% | ? | 33.4% | ? | 50.1µM* | 14.7%
Cc1cc(C)c(C)c(S(=O)(=O)N[C@@H](C)C(=O)OCc2cc(=O)n3cc(Br)ccc3n2)c1C | -25.7% | ? | 17.1% | 12.6µM* | 50.1µM* | 4.8%
C#CCCCO/N=C1/C[C@@H](O)[C@@H](O)[C@@H]2[C@H]3C(=O)N(c4ccc(F)cc4F)C(=O)[C@@H]3CC[C@H]12 | . | . | . | . | . | 7.3%
CCOc1ccc2nc3cc(NCc4ccc(OC)cc4)ccc3c(N)c2c1 | ? | 35.5µM* | 37.9% | . | ? | 31.6µM*
COc1ccc(Nc2cc(C(=O)NCCCN(C)C3CCCCC3)c3ccccc3n2)cc1 | ? | -35.0%[59 µM] | ? | . | . | .
COc1ccc(Cn2c3ccc(OC)cc3c3nc4ccccc4nc32)cc1 | 8.6% | 50.3%[59 µM] | 37.2% | 14.5% | 13.3% | 0.9%
O=C(O)C(Cc1ccc(Cl)cc1)Sc1nc2ccccc2[nH]1 (stereo not drawn) | -2.1% | 50.1µM* | -10.7% | . | -1.2% | -7.9%
Cc1ccc(Cl)cc1N1CCN(C(=O)c2ccc3c(c2)N(Cc2ccccc2F)C(=O)c2ccccc2S3(=O)=O)CC1 | -9.8% | -22.5%[59 µM] | 29.1% | . | -21.7% | .
c1ccc(N2CCN(CCCOc3ccc4c(c3)OCO4)CC2)cc1 | . | 20µM* | . | . | . | -15.7%
CCCCCCCCCCCCCCCC(=O)C1=C(O)C(CO)OC1=O (stereo not drawn) | . | 10µM* | . | . | . | -7.9%
COc1cc(NS(=O)(=O)c2ccc(NC(=S)NC(=O)/C=C/c3ccc(OC)c(OC)c3)cc2)ncn1 | -24.1%[11.4 µM] | 39.8µM* | 22.4µM* | 3.9% | 12.6µM* | -9.3%
O=C(O)CCc1ccc(-c2ccccc2)n1NC(=O)c1ccco1 | -17.8% | ? | 15.6% | . | -2.4% | -19.9%
COc1ccc(C(=O)NCC(=O)N2CCCC(C)C2)cc1OC (stereo not drawn) | -9.8% | 8.1% | 15.6% | 4.6% | . | 1.6%
CCCC(=O)NCC(c1ccc2c(c1)OCO2)N1CCN(c2ccccc2)CC1 (stereo not drawn) | -10.0% | -4.1%[59 µM] | 29.7%[57 µM] | . | 5.2% | .
COc1ccc(OC)c(/C(O)=C/C(=O)C(=O)Nc2cc(C)ccc2OC)c1 | -19.1%[57.1 µM] | -16.0% | 28.5% | . | ? | -0.5%

Assay outcomes as filed in PubChem BioAssay.
